Measurements published in PubChem BioAssay (NCATS).
Inconclusive results are not listed. Entries that show only a call come without a potency. Values without a mark were called inactive. Activity calls are given as the source filed them. The call rests on the fitted dose curve; in most records, active means well fitted inhibition curve with a large enough effect; inconclusive means small, poorly fitted or top-dose-only effect; inactive means flat fitted curve, though single readings scatter.

What follows are compounds tested against Aldehyde dehydrogenase, mitochondrial (Homo sapiens) (UniProt P05091) (assay: qHTS for Inhibitors of the Aldehyde Dehydrogenase Family (ALDH2) Primary screen (AID 2061308; further: nearly all actives have a fitted effect of over 55% in size)). Conditions: ALDH2 enzyme inhibition qHTS, 1536-well; series mostly up to 56 µM.

SMILES | Potency | activity change, negative = inhibition
O=C(NCC(O)CO)c1ccncc1Nc1ccc(I)cc1F (stereo not given) | inactive | –
CC(C)=CCC[C@](C)(O[C@@H]1O[C@H](CO)[C@@H](O)[C@H](O)[C@H]1O)[C@H]1CC[C@]2(C)[C@@H]1[C@H](O)CC1[C@@]3(C)CC[C@H](O)C(C)(C)C3[C@@H](O[C@@H]3O[C@H](CO)[C@@H](O)[C@H](O)[C@H]3O[C@@H]3OC[C@@H](O)[C@H](O)[C@H]3O)C[C@]12C (stereo not given in full) | inactive | –
O=S(=O)(N[C@H]1CCCC[C@@H]1N1CCOCC1)c1ccc(Cl)cc1 | inactive | –
CC(=O)c1[nH]cc(CCC(=O)O)c1CC(=O)O | inactive | –
CC(=O)[C@@H]1C[C@H](C(C)(C)O[C@@H]2O[C@H](CO)[C@@H](O)[C@H](O)[C@H]2O)CC[C@@]2(CO)OC(=O)C[C@@H]12 | inactive | –
C=CC[N+]1([C@H]2C[C@H]3[C@@H]4CC[C@H]5C[C@H](OC(C)=O)[C@@H](N6CCCCC6)C[C@]5(C)[C@H]4CC[C@]3(C)[C@H]2OC(=O)CC)CCCCC1 | inactive | –
C=C1[C@H](OC(C)=O)[C@H]2[C@@H](OC(C)=O)[C@](C)(OC(C)=O)C[C@]2(OC(C)=O)C(=O)[C@H](C)/C=C/C(C)(C)C(=O)[C@H](OC(=O)C(C)CC)[C@H]1OC(C)=O (stereo not given in full) | inactive | –
OC[C@H]1O[C@@H](Oc2cc(O)c3c(c2)O[C@@H](c2ccc(O)cc2)[C@H](O)C3)[C@H](O)[C@@H](O)[C@@H]1O | inactive | –
Cc1onc(C(=O)N2CCN(C(c3ccc(Cl)cc3)c3ccc(Cl)cc3)CC2)c1[N+](=O)[O-] | inactive | –
C[C@@H]1O[C@@H](O[C@H]2[C@@H]3C=CO[C@@H](O[C@@H]4O[C@H](CO)[C@@H](O)[C@H](O)[C@H]4O)[C@@H]3[C@@]3(CO)O[C@@H]23)[C@H](O)[C@H](O)[C@H]1OC(=O)/C=C/c1ccc(O)cc1 | inactive | –
CC1=CC(=O)CC(C)(CO)C1(O)/C=C/C(C)O[C@@H]1O[C@H](CO)[C@@H](O)[C@H](O)[C@H]1O (stereo not given in full) | inactive | –
O=S(=O)(NCc1ccccn1)c1ccc(Br)c2ccccc12 | inactive | –
CC(=O)NC(C(=O)OC1CCC(C)(C)C2CC=C3C(=O)OCC3(O)C12C)C(C)C (stereo not given) | inactive | –
C=C1CC2C3(C)C(O)CC(=O)C(C)(C)C3C(OC(C)=O)C(OC(C)=O)C2(C)C2C(=O)OC(C)(C(=O)OC)C(=O)C12C (stereo not given) | inactive | –
C=C1[C@H](OC(C)=O)[C@H]2[C@@H](OC(=O)c3ccccc3)[C@@H](C)C[C@]2(O)[C@@H](OC(C)=O)[C@H](C)/C=C/C(C)(C)C(=O)[C@H](OC(C)=O)[C@H]1OC(C)=O | inactive | –
C[C@]1(OC(=O)/C=C/c2ccccc2)C[C@H](O)[C@]2(O)C=CO[C@@H](O[C@@H]3O[C@H](CO)[C@@H](O)[C@H](O)[C@H]3O)C12 (stereo not given in full) | inactive | –
COc1cc(CCCO)ccc1O[C@@H]1O[C@H](CO)[C@@H](O)[C@H](O)[C@H]1O | inactive | –
C=C1CCC2[C@](C)(CCC[C@@]2(C)C=O)[C@H]1CC/C(C)=C/CO (stereo not given in full) | inactive | –
Cc1cc2sc(NC(=O)Cc3ccccc3)nc2cc1Cl | inactive | –
C=C(C)[C@H]1CC[C@]2(C(=O)O)CC[C@]3(C)C(CCC4[C@@]5(C)CCC(=O)C(C)(C)C5CC[C@]43C)C12 (stereo not given in full) | inactive | –

SMILES | Potency | activity change, negative = inhibition
CC(C)(C)NC(=O)[C@H]1CC[C@H]2[C@@H]3CC[C@H]4NC(=O)CC[C@]4(C)[C@H]3CC[C@]12C | inactive | –
C=C[C@@]1(C)CC(=O)C2[C@](C)(O1)[C@@H](OC(C)=O)[C@@H](O)[C@H]1C(C)(C)CCC[C@]21C (stereo not given in full) | inactive | –
Cc1cc(OCCCS(C)(=O)=O)cc(C)c1-c1cccc(COc2ccc(C3=CC(=O)NS3=O)cc2)c1 (stereo not given) | inactive | –
CC(=O)O[C@@H]1C[C@]2(C)[C@@]3(CCC4[C@@]5(C)CC[C@H](O[C@@H]6O[C@H](C(=O)O)[C@@H](O)[C@H](OC7OC(CO)C(O)C(O)[C@H]7O[C@@H]7O[C@@H](C)[C@H](O)[C@@H](O)[C@H]7O[C@@H]7OC[C@](O)(CO)[C@H]7O)[C@H]6OC6OC(CO)C(O)C(O)C6O)C(C)(C)C5CC[C@]42C)OC[C@@]12CCC(C)(C)CC23 (stereo not given in full) | – | 9.13% [at 11.2 µM]
C[C@@H]1O[C@@H](O[C@H]2CC[C@@]3(C)C(CC[C@]4(C)C3CC=C3[C@@H]5CC(C)(C)CC[C@]5(C(=O)O[C@@H]5O[C@H](CO)[C@@H](O)[C@H](O)[C@H]5O)CC[C@]34C)[C@]2(C)CO)[C@H](O)[C@H](O[C@@H]2O[C@H](CO)[C@@H](O)[C@H](O)[C@H]2O)[C@H]1O (stereo not given in full) | inactive | –
N[C@H]1CN(c2c(F)cc3c(=O)c(C(=O)O)cn(C4C[C@@H]4F)c3c2Cl)CC12CC2 (stereo not given in full) | inactive | –
C=CC1(C)C=C2C(O)CC3C(C)(C(=O)O)CCCC3(C)C2CC1 (stereo not given) | inactive | –
COc1cc(O)c2c(c1)C1(OC2=O)C(C)=CC(=O)C1O (stereo not given) | inactive | –
C=C1CC(=O)C2OC2(C)CC2OC(=O)C(=C)C2C(O)C1OC(=O)/C(C)=C\C (stereo not given) | inactive | –
COc1ccc([C@H]2OC[C@H]3O[C@@H](O[C@H]4[C@@H]2NC[C@@H]4O)[C@H](O)[C@H]3O)cc1 | inactive | –
C=C1CCC2C(C)(C)C(O)CCC2(C)C1CCC(C)CCOC(C)=O (stereo not given) | inactive | –
O=C(O)Cc1cn([C@@H]2OC[C@@H](O[C@@H]3O[C@H](CO)[C@@H](O)[C@H](O)[C@H]3O)[C@H](O)[C@H]2O[C@@H]2O[C@H](CO)[C@@H](O)[C@H](O)[C@H]2O)c2ccccc12 | inactive | –
C=C1C(=O)OC2CC(C)=C(C(C)CCCO[C@@H]3O[C@H](CO)[C@@H](O)[C@H](O)[C@H]3O)C(O)C12 (stereo not given in full) | inactive | –
C[C@@H]1CC[C@]2(C(=O)O[C@@H]3O[C@H](CO)[C@@H](O)[C@H](O)[C@H]3O)CC[C@]3(C)C(=CCC4[C@@]5(C)C[C@@H](O)[C@H](O)[C@@](C)(C(=O)O[C@H]6[C@H](O)C[C@@]7(C)C(CC[C@]8(C)C7CC=C7[C@H]9[C@](C(=O)O[C@@H]%10O[C@H](CO)[C@@H](O)[C@H](O)[C@H]%10O)(CC[C@@H](C)[C@@]9(C)O)CC[C@]78C)[C@@]6(CO)C(=O)O)C5CC[C@]43C)[C@@H]2[C@]1(C)O (stereo not given in full) | – | -16.3% [at 11.2 µM]
O=C(/C=C\c1ccc(O)cc1)N[C@@H](Cc1ccc(O)cc1)C(=O)O | inactive | –
CC(C)[C@@](O)(c1ccc2cc(OC(F)F)c(OC(F)F)cc2c1)c1cn[nH]n1 | inactive | –
C=C1C[C@]23C[C@H]1CC[C@H]2[C@]1(C)CCC[C@@](C)(C(=O)O)[C@H]1[C@@H]3C(=O)O | inactive | –
CC(C)c1noc(C2CCN(c3ncnc(Nc4ccc(S(C)(=O)=O)cc4F)c3[N+](=O)[O-])CC2)n1 | inactive | –
Cc1ncc([N+](=O)[O-])n1C[C@H](O)CN1CCOCC1 | inactive | –
CC1CCC23COC(=O)C2=CC(O)CC3C1(C)CCc1ccoc1 (stereo not given) | inactive | –
